Data on 6 molecules can be found in PubChem BioAssay (NCATS).

Experiment [1] is described as follows: qHTS profiling of the MIPE4 collection as inhibitors of Plasmodium falciparum (3D7) proliferation (AID 743344).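 Note: scaled between DMSO vehicle wells and 0.29 µM artemisinin as full inhibition.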 Conditions: P. falciparum 3D7 in erythrocytes, SYBR Green DNA fluorescence, 72 h. Summed up: (§1)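 Erythrocytes infected with P. falciparum (0.3% parasitemia, 2.5% hematocrit) incubated with compounds 72 h at 37 C, 5% CO2. Lysis with saponin/Triton buffer containing SYBR Green I, overnight at room temperature in the dark; DNA fluorescence (485/535 nm) normalised to 0.29 uM artemisinin and DMSO.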

The nature of experiment [2]: qHTS profiling of the MIPE4 collection as inhibitors of Plasmodium falciparum (DD2) proliferation (AID 743345). The note with it: P. falciparum Dd2 in erythrocytes, SYBR Green DNA, 72 h. Put shortly: as §1
Experiment [3] in a line: qHTS profiling of the MIPE4 collection as inhibitors of Plasmodium falciparum (DD2) proliferation (Rep 2) (AID 743346). The note with it: P. falciparum Dd2 in erythrocytes, SYBR Green DNA, 72 h. Put shortly: as §1
Experiment [4] can be described thus: qHTS profiling of the MIPE4 collection as inhibitors of Plasmodium falciparum (HB3) proliferation (AID 743347).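 Note: plate controls were DMSO vehicle wells for no effect and artemisinin wells for full effect.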 The note with it: P. falciparum HB3 in erythrocytes, SYBR Green DNA, 72 h. Put shortly: as §1
A short description of experiment [5]: High-throughput drug toxicity screening in the BPDCN cell line Gen2.2 (AID 1224824).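 Note: cells exposed to compounds for 48 h before reading.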 Conditions: Gen2.2 BPDCN cells; at 45.8 µM (top of the series) unless noted. Summed up:
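Seed 500 exponentially growing Gen2.2 cells/well; add compounds by pin tool; incubate 48 h, 37 °C, 5% CO2; add CellTiter-Glo, 15 min RT; read luminescence. % activity vs DMSO (100%) and bortezomib (0%).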

Experiment [6] can be described thus: High-throughput drug toxicity screening in the BPDCN cell line Cal-1 (AID 1224825). Conditions: Cal-1 BPDCN cell viability, qHTS; at 45.8 µM (top of the series) unless noted. Summed up:
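Exponentially growing Cal-1 cells, 500 per well in phenol red-free RPMI with 10% FBS, were exposed to compounds for 48 h at 37 °C, 5% CO2. Viability was read by CellTiter-Glo luminescence and normalised to DMSO (100%) and 9.2 uM bortezomib (0%).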

Experiment [7] is described as follows: qHTS assay for measurement of the activity of small molecule inhibitors on Zika virus induced Caspase-3 activity in human iPSC derived neural progenitor cells (hNPCs) (AID 1224857; active = well fitted curve in the direction sought with a large enough effect; an effect the other way counts as inactive or inconclusive; note: % of control where 0% means no effect; nearly all actives have a fitted effect of over 65% in size). Summed up:
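Caspase-3/7 induction by a 6-hour ZIKV infection was quantified with a luminescent Caspase-Glo 3/7 reagent incubated 30 minutes at room temperature. Compounds were preincubated with hNPCs for 1 hour; inhibition was calculated against uninfected and infected control wells.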

The nature of experiment [8]: qHTS assay for measurement of the activity of small molecule inhibitors on Zika virus induced Caspase-3 activity in human astrocytoma cells (AID 1224859; active = well fitted curve in the direction sought with a large enough effect; an effect the other way counts as inactive or inconclusive;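 note: plate controls were ZIKV-infected untreated cells for no effect and uninfected cells for full effect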). Summed up: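 In SNB-19 cells plated at 250 cells/well and grown 16-20 h, compounds were applied 1 h before ZIKV (2 FFU/cell). Six hours later caspase-3/7 luminescence was recorded.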
Experiment [9] can be described thus: qHTS Screen of the MIPE 4.0 Collection Against Ewings Sarcoma (RDES) (AID 1259252; active = well fitted curve in the direction sought with a large enough effect; an effect the other way counts as inactive or inconclusive; note: nearly all actives have a fitted effect of over 35% in size; note: potency is the fitted concentration of half-maximal effect). Summed up: (§2)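 Compound titrations go onto adherent log-phase cells 4 h after seeding, incubate 48 h at 37C, then CellTiter-Glo luminescence reports viability relative to DMSO and cell-free controls.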
The nature of experiment [10]: qHTS Screen of the MIPE 4.0 Collection Against Ewings Sarcoma (TC32) (AID 1259256; active = well fitted curve in the direction sought with a large enough effect; an effect the other way counts as inactive or inconclusive; note: nearly all actives have a fitted effect of over 45% in size; note: potency is the fitted concentration of half-maximal effect). Summed up: as §2
A short description of experiment [11]: qHTS profiling for inhibitors of Plasmodium falciparum (DD2) proliferation (AID 743323). The note with it: lower = more inhibition; at 28.7 µM (top of the series) unless noted. Put shortly:
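Parasite DNA quantified by SYBR Green fluorescence (ex 485, em 535 nm) after saponin/Triton lysis and overnight dark incubation. Cultures: 0.3% parasitemia, 2.5% hematocrit, 72 h, 37 C; data scaled between DMSO and 0.29 uM artemisinin.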

Experiment [12] is described as follows: qHTS profiling for inhibitors of Plasmodium falciparum (HB3) proliferation (AID 743324; active = well fitted curve in the direction sought with a large enough effect; an effect the other way counts as inactive or inconclusive;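 note: 100% = DMSO vehicle wells and 0% = artemisinin-treated control wells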). The note with it: Plasmodium falciparum HB3 blood-stage proliferation; at 28.7 µM (top of the series) unless noted. Put shortly: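 P. falciparum HB3 grown in erythrocytes (0.3% parasitemia, 2.5% hematocrit final) with compound for 72 h at 37 C, 5% CO2. Parasite DNA detected by SYBR Green after saponin/triton lysis overnight; normalized to 0.29 uM artemisinin and DMSO.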

A short description of experiment [13]: qHTS assay to identify small molecule inhibitors of chordoma cells - UCH-2 (AID 1259356; active = well fitted curve in the direction sought with a large enough effect; an effect the other way counts as inactive or inconclusive; note: % is set by controls: 0 for no effect and ±100 for the full control effect).
The nature of experiment [14]: qHTS Screen of the MIPE 4.0 Collection Against Ewings Sarcoma (EW8) (AID 1259255; active = well fitted curve in the direction sought with a large enough effect; an effect the other way counts as inactive or inconclusive; note: potency is the fitted concentration of half-maximal effect; nearly all actives have a fitted effect of over 35% in size). Put shortly: as §2
[15] abbreviates: at 28.5 µM unless noted.

Each structure is given as a SMILES string. Results filed as inconclusive are left out. The source made the active and inactive calls. Unless noted, the rule behind the calls is not given here.

Take `Cn1cnc(-c2cc3nccc(Oc4ccc(NC(=S)NC(=O)Cc5ccccc5)cc4F)c3s2)c1`: the parasite growth, % of DMSO control in experiment [1] (setting [15]) is 8.29%. Moreover, in experiment [2] (setting [15]), the parasite growth remaining, % of DMSO control (lower = more inhibition) was found to be 23.6%. The molecule also showed a parasite growth, % of control (lower = inhibition) in experiment [3] (setting [15]) of 28.5%. The growth, % of control in experiment [4] (setting [15]) was determined as 12%. The cell viability, % of control (lower = more cytotoxic) in experiment [5] was 131%. Further, in experiment [6], the viability (% of control) was found to be 8.37%. Besides, the Potency result in experiment [7] and in experiment [8] was “inactive” in each case. Besides, the Potency is 20.9 µM (active) in [9] and 18.7 µM (active) in [10].

For the molecule `Clc1ccc(COC(Cn2ccnc2)c2ccc(Cl)cc2Cl)c(Cl)c1` (stereo unspecified), the activity, percent of control in experiment [11] was -0.374%. For the same molecule, in experiment [12], the remaining proliferation (% of control), lower = more inhibition was -0.548%. The figures for the parasite growth, % of DMSO control in experiment [1] (at 9.64 µM (top of the series)) and in experiment [1] (at 28.5 µM) were 4.92% and 5.47%, respectively. Moreover, the parasite growth remaining, % of DMSO control (lower = more inhibition) came to 11.2% in [2] (at 9.64 µM (top of the series)) and 6.56% in experiment [2] (at 28.5 µM). The parasite growth, % of control (lower = inhibition) was 19.2% in experiment [3] (at 9.64 µM (top of the series)) and 12.3% in [3] (at 28.5 µM). The growth, % of control was found to be 8.03% in experiment [4] (at 9.64 µM (top of the series)) and 5.5% in [4] (at 28.5 µM). In addition, the cell viability, % of control (lower = more cytotoxic) in experiment [5] is 90.5%. Besides, the viability (% of control) in [6] was 72.7%. The Potency entry in experiment [7] and in [8] was “inactive” in each case. Further, the Potency in experiment [9] was 26.4 µM (active); in experiment [10], 18.7 µM (active). Further, the result in [13] was inactive.

In [1] (setting [15]), `COc1ccc2ccc(=O)oc2c1CC=C(C)C` yielded a parasite growth, % of DMSO control of 94.2%. The molecule also returned a parasite growth remaining, % of DMSO control (lower = more inhibition) in experiment [2] (setting [15]) of 15.6%. In experiment [3] (setting [15]), the parasite growth, % of control (lower = inhibition) worked out at 73.4%. This molecule also displayed a growth, % of control in [4] (setting [15]) of 80.3%. Further, the cell viability, % of control (lower = more cytotoxic) in experiment [5] came to 124%. This molecule also came in with a viability (% of control) in experiment [6] of 97.4%. Also, the Potency result in experiment [7] and in [8] was “inactive” in each case. Further, the Potency is 23.5 µM (active) in experiment [9] and 7.43 µM (active) in experiment [14].

For `Cn1c(=O)c(Oc2ccc(F)cc2F)cc2cnc(NC3CCOCC3)nc21`, in experiment [1] (setting [15]), the parasite growth, % of DMSO control worked out at 25.1%. For the same molecule, the parasite growth remaining, % of DMSO control (lower = more inhibition) in experiment [2] (setting [15]) turned out to be 86.4%. The molecule also gave a growth, % of control in [4] (setting [15]) of 35.7%. Further, in experiment [5], the cell viability, % of control (lower = more cytotoxic) came to 178%. The viability (% of control) in [6] is 93.3%. Also, the Potency entry in [7], in experiment [8], in [9] and in [10] was “inactive” in each case.

In turn, `CNc1nc(-c2ccc3c(N)n[nH]c3c2)cc(N2C[C@@H](C(=O)NC3CCCCC3)CC[C@@H]2C)n1` had a parasite growth, % of DMSO control in experiment [1] (setting [15]) of 5.06%. In addition, the parasite growth remaining, % of DMSO control (lower = more inhibition) in [2] (setting [15]) is 8.54%. The same molecule gave a parasite growth, % of control (lower = inhibition) in experiment [3] (setting [15]) of 11.4%. In experiment [4] (setting [15]), this molecule had a growth, % of control of 4.91%. In addition, in experiment [5], the cell viability, % of control (lower = more cytotoxic) is 6.94%. In addition, in experiment [6], the viability (% of control) turned out to be 18.1%. The Potency result in [7] and in [8] was “inactive” in each case. The Potency in [9] and in experiment [10] was 6.62 µM (active) throughout.

In experiment [1] (setting [15]), `C[C@H]1COC2=C1C(=O)C(=O)c1c2ccc2c1CCCC2(C)C` yielded a parasite growth, % of DMSO control of 5.99%. In [2] (setting [15]), this molecule came in with a parasite growth remaining, % of DMSO control (lower = more inhibition) of 12.1%. Also, the parasite growth, % of control (lower = inhibition) in experiment [3] (setting [15]) is 15.5%. Moreover, the growth, % of control in [4] (setting [15]) came out at 9.95%. For the same molecule, in experiment [5], the cell viability, % of control (lower = more cytotoxic) was 23.4%. The molecule also came in with a viability (% of control) in experiment [6] of 56.6%. In addition, the Potency result in experiment [7] and in [8] was “inactive” throughout. In addition, the Potency in experiment [9] was 20.9 µM (active); in experiment [10] it was 23.5 µM (active).
